In the supplement of paper PMC6522484:
± gives the standard deviation of the averaged measurements.

Columns and labels:
[1] = tested on: DLD1; experiment: cell viability (CellTiter-Glo) relative to plate median (fraction of plate median); higher = more viable cells; conditions: 10 µM, treatment time 24 h
Method in brief: (§1)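 Colorectal cancer cell lines carrying stably transduced lentiviral TCF/Wnt firefly luciferase reporters (7TFP or TCF4/Wnt) were plated in 384-well plates and treated 24 h later with kinase inhibitor library compounds at a final 10 µM for 24 h. Firefly luciferase or CellTiterGlo luminescence was read on parallel plates with a Tecan F500 reader. Signals were normalised per well to the plate median in webcellHTS2 (additive, no log transformation), and values are the mean of two independent replicates.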

[2] = tested on: HCT116; experiment: as above; conditions: 10 µM; treatment time 24 h; reporter: TCF4/Wnt
Method in brief: as §1

[3] = tested on: SW480; experiment: as above; conditions: 10 µM; treatment time 24 h; reporter: 7TFP
Method in brief: as §1

[4] = tested on: DLD1; experiment: TCF/Wnt firefly luciferase reporter signal relative to plate median (fraction of plate median); higher = higher Wnt reporter signal; conditions: 10 µM, treatment time 24 h
Method in brief: as §1

[5] = tested on: HCT116; experiment: as above; conditions: 10 µM; treatment time 24 h; reporter: TCF4/Wnt
Method in brief: as §1

[6] = tested on: SW480; experiment: as above; conditions: 10 µM; treatment time 24 h; reporter: 7TFP
Method in brief: as §1

Row | Structure (SMILES) | cell viability ([1]; reporter: 7TFP) | cell viability ([1]; reporter: TCF4/Wnt) | cell viability [2] | cell viability [3] | TCF/Wnt firefly luciferase reporter signal ([4]; reporter: 7TFP) | TCF/Wnt firefly luciferase reporter signal ([4]; reporter: TCF4/Wnt) | TCF/Wnt firefly luciferase reporter signal [5] | TCF/Wnt firefly luciferase reporter signal [6]
1 | COc1ccc2c(Oc3ccc(NC(=O)c4c(C)n(CC(C)(C)O)n(-c5ccccc5)c4=O)nc3)ccnc2c1 | 1.15 ± 0.19 | 1.01 ± 0.016 | 1.12 | 0.921 ± 0.08 | 0.92 ± 0.35 | 0.99 ± 0.057 | 1.22 ± 0.078 | 1.05 ± 0.078
2 | CCCCCCCCCCCCc1ccc(S(=O)(=O)Nc2nncs2)cc1 | 1.03 ± 0.05 | 0.966 ± 0.037 | 1.16 ± 0.035 | 0.91 ± 0.016 | 0.981 ± 0.041 | 1.14 ± 0.18 | 1.21 ± 0.16 | 0.959 ± 0.12
3 | COc1ccc(-c2ccc3c(N4CCOC[C@@H]4C)nc(N4CCOC[C@@H]4C)nc3n2)cc1CO | 0.94 ± 0.14 | 0.921 ± 0.033 | 0.823 ± 0.12 | 1.17 ± 0.099 | 0.34 ± 0.042 | 0.4795 ± 0.0021 | 0.567 ± 0.08 | 0.829 ± 0.035
4 | N#CC1(c2ccc(NC(=O)c3cccnc3NCc3ccncc3)cc2)CCCC1 [Apatinib (YN968D1)] | 1.14 ± 0.042 | 1.025 ± 0.0071 | 1.22 ± 0.035 | 0.912 ± 0.0092 | 0.975 ± 0.064 | 1.095 ± 0.0071 | 0.727 ± 0.39 | 0.761 ± 0.32
5 | CCc1cc(Nc2nccc(-c3c(-c4ccc(OC)c(C(=O)Nc5c(F)cccc5F)c4)nc4ccccn34)n2)c(OC)cc1N1CCC(N2CCN(S(C)(=O)=O)CC2)CC1 | 0.925 ± 0.059 | 0.995 ± 0.12 | 1.1 ± 0.028 | 0.974 ± 0.066 | 0.939 ± 0.035 | 0.977 ± 0.047 | 1.25 ± 0.05 | 1.24 ± 0.085
6 | CCOc1ccn(-c2ccc(F)cc2)c(=O)c1C(=O)Nc1ccc(Oc2ccnc(N)c2Cl)c(F)c1 | 0.97 ± 0.071 | 0.971 ± 0.056 | 1.16 ± 0.014 | 0.991 | 0.983 ± 0.12 | 0.893 ± 0.12 | 1.19 ± 0.23 | 0.978 ± 0.031
7 | CS(=O)(=O)CCNCc1ccc(-c2ccc3ncnc(Nc4ccc(OCc5cccc(F)c5)c(Cl)c4)c3c2)o1 [Lapatinib Ditosylate (Tykerb)] | 1.06 ± 0.078 | 1.02 ± 0.03 | 0.972 ± 0.04 | 0.913 ± 0.035 | 1.27 ± 0.078 | 1.1 ± 0.042 | 1.25 ± 0.18 | 1.16 ± 0.057
8 | Nc1nccc(Oc2ccc(NC(=O)c3c[nH]cc(-c4ccc(F)cc4)c3=O)cc2F)c1Cl | 1.16 ± 0.22 | 1.01 ± 0.069 | 1.12 ± 0.2 | 0.886 ± 0.018 | 1.07 ± 0.17 | 0.826 ± 0.016 | 0.766 ± 0.32 | 0.549 ± 0.27
9 | NC(=O)Nc1cc(-c2cccc(F)c2)sc1C(=O)N[C@H]1CCCNC1 | 0.645 ± 0.073 | 0.679 ± 0.04 | 0.293 ± 0.12 | 0.838 ± 0.13 | 0.667 ± 0.19 | 0.829 ± 0.15 | 0.436 ± 0.15 | 0.982 ± 0.14
10 | Cn1c(=O)c(F)c(Nc2ccc(I)cc2F)c2c(=O)n(C[C@@H](O)CO)cnc21 | 1.24 ± 0.05 | 1.2 | 0.9705 ± 0.0035 | 1.18 ± 0.035 | 1.66 ± 0.057 | 1.61 ± 0.62 | 1.31 ± 0.42 | 2.19 ± 0.11
11 | CO[C@H]1C[C@@H]2CC[C@@H](C)[C@@](O)(O2)C(=O)C(=O)N2CCCC[C@H]2C(=O)O[C@H]([C@H](C)C[C@@H]2CC[C@@H](OP(C)(C)=O)[C@H](OC)C2)CC(=O)[C@H](C)/C=C(\C)[C@@H](O)[C@@H](OC)C(=O)[C@H](C)C[C@H](C)/C=C/C=C/C=C/1C [Deforolimus (Ridaforolimus)] | 0.979 ± 0.086 | 1.08 ± 0.092 | 0.979 ± 0.044 | 1.27 ± 0.021 | 0.844 ± 0.022 | 1.02 ± 0.24 | 0.799 ± 0.43 | 1.11 ± 0.39
12 | COc1cc(Nc2ncc(F)c(Nc3ccc4c(n3)NC(=O)C(C)(C)O4)n2)cc(OC)c1OC | 1.1 ± 0.17 | 0.982 ± 0.054 | 1.11 ± 0.12 | 1.01 ± 0.037 | 1.05 ± 0.13 | 0.941 ± 0.044 | 1.24 ± 0.2 | 0.914 ± 0.57
13 | COc1cc2ncnc(Nc3ccc(O)c(Br)c3)c2cc1OC | 1.04 ± 0.13 | 0.98 ± 0.029 | 1.13 ± 0.28 | 1.01 | 1.11 ± 0.021 | 0.832 ± 0.11 | 1.11 ± 0.17 | 1.17 ± 0.014
14 | CCCS(=O)(=O)Nc1ccc(F)c(C(=O)c2c[nH]c3ncc(Cl)cc23)c1F | 1.03 ± 0.08 | 0.942 ± 0.074 | 1.12 ± 0.071 | 0.837 ± 0.013 | 0.775 ± 0.33 | 0.746 ± 0.1 | 1.05 ± 0.11 | 0.786 ± 0.067
15 | COc1cc2c(Oc3ccc4[nH]c(C)cc4c3F)ncnc2cc1OCCCN1CCCC1 [Cediranib (AZD2171)] | 0.659 ± 0.18 | 0.769 ± 0.054 | 0.658 ± 0.02 | 0.893 ± 0.067 | 0.968 ± 0.51 | 0.801 ± 0.32 | 0.354 ± 0.15 | 0.699 ± 0.12
16 | CC(C)c1cnn2c(NCc3ccccc3)cc(NCCCCCCN)nc12 | 1 ± 0.067 | 0.969 ± 0.073 | 1 ± 0.055 | 0.921 ± 0.041 | 1.27 ± 0.11 | 1.52 ± 0.028 | 0.988 ± 0.14 | 1.2 ± 0.17
17 | FC(F)(F)c1ccc(/C=C/c2nc(COc3ccc(CCCCn4ccnn4)cc3)co2)cc1 [Mubritinib (TAK 165)] | 0.979 ± 0.03 | 0.946 ± 0.09 | 0.771 ± 0.032 | 0.911 ± 0.1 | 1 ± 0.094 | 0.984 ± 0.023 | 0.639 ± 0.23 | 0.816 ± 0.49
18 | Oc1c2ccccc2c2c3c(cccc13)N=N2 | 1.06 ± 0.099 | 1.01 ± 0.016 | 1.12 ± 0.021 | 0.931 ± 0.016 | 1.07 ± 0.14 | 1.18 ± 0.014 | 1.34 ± 0.23 | 1.06 ± 0.021
19 | NC(=O)Nc1sc(-c2ccc(F)cc2)cc1C(N)=O | 0.951 ± 0.033 | 0.93 ± 0.075 | 1.1 ± 0.085 | 1.1 ± 0.014 | 0.669 ± 0.03 | 1.16 ± 0.18 | 1.39 ± 0.2 | 1.38 ± 0.057
20 | CC(C)(C)Cn1c(N)nc2ccc(-c3[nH]c(C(C)(C)C)nc3-c3ccc(F)cc3)nc21 | 1.07 ± 0.12 | 0.931 ± 0.089 | 0.928 ± 0.071 | 1.11 | 1.21 ± 0.05 | 0.969 ± 0.1 | 1.45 ± 0.38 | 1.36 ± 0.014
21 | CC(C)(O)CC(=O)NCCn1ccc2ncnc(Nc3ccc(Oc4cccc(C(F)(F)F)c4)c(Cl)c3)c21 | 1.04 ± 0.16 | 1.03 ± 0.089 | 1.17 ± 0.14 | 0.959 ± 0.058 | 1.16 ± 0.15 | 1.07 ± 0.18 | 0.902 ± 0.27 | 0.879 ± 0.5
